Source: PubChem BioAssay (NCI)
This is part of a sample that, as a whole, favours compounds with a hit. Of some 79,000 tested, about 15% had one in any assay. Calls of active or inactive are those of the source. Cut-off read from the data, not from the text of the source: active = growth inhibition above about 70%; inactive = the rest.

Tests used:
[1] = NCI Yeast Anticancer Drug Screen. Data for the rad52 strain (AID 147);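 note: 0% = growth of vehicle-treated control cultures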; conditions: S. cerevisiae rad52 mutant growth inhibition, stronger effect = higher value
Outline: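 Vehicle-treated cultures served as the reference for growth inhibition of compound-exposed yeast bearing a DNA repair mutation.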

[2] = NCI Yeast Anticancer Drug Screen. Data for the wt1 strain (AID 149);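 note: 0% = growth of vehicle-treated wt1 cultures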; conditions: S. cerevisiae wt1 strain (SPY 50644) growth inhibition, stronger effect = higher value
Outline: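 Using yeast strain wt1, compound-induced growth inhibition was determined against vehicle-treated cultures.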

[3] = NCI Yeast Anticancer Drug Screen. Data for the rad50EPP+ strain (AID 151);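 note: 0% = growth of vehicle-treated control cultures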; conditions: S. cerevisiae rad50 mutant strain, stronger effect = higher value
Outline: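 In this screen, rad50EPP+ yeast were exposed to compounds. Growth inhibition was scored against vehicle-treated controls.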

[4] = NCI Yeast Anticancer Drug Screen. Data for the rad50 strain (AID 155);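 note: 0% = growth of vehicle-only cultures of the same strain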; conditions: S. cerevisiae rad50 strain growth inhibition, stronger effect = higher value
Outline: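 Relative growth inhibition (compound vs vehicle) was measured in yeast with a defined repair-gene alteration.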

[5] = NCI Yeast Anticancer Drug Screen. Data for the mec2-1 strain (AID 157); conditions: S. cerevisiae mec2-1 strain, stronger effect = higher value
Outline: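 Vehicle-treated cultures served as reference for growth inhibition of compound-exposed mec2-1 yeast.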

[6] = NCI Yeast Anticancer Drug Screen. Data for the rad14 strain (AID 159);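 note: 0% = growth of vehicle-treated control cultures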; conditions: S. cerevisiae rad14 strain growth inhibition, stronger effect = higher value
Outline: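 Screen for anticancer potential: a yeast strain altered in DNA damage repair is grown with compound, and reduced growth is quantified against vehicle controls.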

[7] = NCI Yeast Anticancer Drug Screen. Data for the sgs1 mgt1 strain (AID 161);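 note: 0% = growth of cultures given vehicle only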; conditions: S. cerevisiae sgs1 mgt1 strain, stronger effect = higher value
Outline: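 Read-out: growth inhibition vs vehicle controls. Cells: mutant yeast strain deficient in DNA damage repair.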

[8] = NCI Yeast Anticancer Drug Screen. Data for the CLN2oe strain (AID 163);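 note: 0% = growth of vehicle-only control cultures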; conditions: S. cerevisiae CLN2oe strain, stronger effect = higher value
Outline: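 Inhibition relative to vehicle-treated yeast is reported. Cells: strain with genetic alteration in cell-cycle control, grown with compound.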

[9] = NCI Yeast Anticancer Drug Screen. Data for the cln2 rad14 strain (AID 165);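 note: 0% = growth equal to vehicle treated cultures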; conditions: S. cerevisiae cln2 rad14 strain, stronger effect = higher value
Outline: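 Each compound was tested on cln2 rad14 yeast. Inhibition of growth was calculated against vehicle-exposed controls.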

[10] = NCI Yeast Anticancer Drug Screen. Data for the bub3 strain (AID 167); conditions: S. cerevisiae bub3 mutant strain, stronger effect = higher value
Outline: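 Screening used yeast with an engineered genetic alteration affecting cell cycle control. Compound-exposed cultures were compared with vehicle cultures, and reduced growth was taken as inhibition.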

[11] = NCI Yeast Anticancer Drug Screen. Data for the mlh1 strain (AID 171);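 note: 0% = growth of vehicle-treated control cultures of the same strain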; conditions: S. cerevisiae mlh1 strain growth inhibition, stronger effect = higher value
Outline: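 Vehicle-normalised growth inhibition of a repair- or checkpoint-altered yeast strain following compound treatment.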

[12] = NCI Yeast Anticancer Drug Screen. Data for the mlh1 rad18 strain (AID 175); conditions: S. cerevisiae mlh1 rad18 strain growth inhibition, stronger effect = higher value
Outline: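 Vehicle-treated cultures served as the reference for growth inhibition in a yeast strain carrying DNA damage repair alterations exposed to each compound.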

[13] = NCI Yeast Anticancer Drug Screen. Data for the rad18 strain (AID 177); conditions: S. cerevisiae rad18 mutant growth inhibition, stronger effect = higher value
Outline: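 Test articles were incubated with altered yeast defective in DNA damage repair. Results are given as inhibition of growth versus vehicle.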

[14] = NCI Yeast Anticancer Drug Screen. Data for the mgt1 strain (AID 153); conditions: S. cerevisiae mgt1 mutant growth inhibition, stronger effect = higher value
Outline: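 mgt1 strain exposed; growth vs vehicle control recorded as inhibition.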

[15] = NCI Yeast Anticancer Drug Screen. Data for the wt2 strain (AID 169);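 note: 0% = growth of vehicle-treated yeast cultures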; conditions: S. cerevisiae wt2 strain growth inhibition, stronger effect = higher value
Outline: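 Inhibition of yeast growth was determined after compound treatment, normalised to controls receiving only vehicle.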

[16] = NCI Yeast Anticancer Drug Screen. Data for the sgs1 strain (AID 173);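 note: 0% = growth of vehicle-only control cultures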; conditions: S. cerevisiae sgs1 mutant, stronger effect = higher value
Outline: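 Screen format: yeast with repair or checkpoint alterations, compound exposure, growth read relative to vehicle.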

[17] = at 5.0 µM (retest, dose inferred, filed as 0.5)
[18] = at 50.0 µM (retest, dose inferred, filed as 5.0)

Measured: growth inhibition

COC1C=COC2(C)Oc3c(C)c(O)c4c(c3C2=O)/C(=N/C2CCC(O)OC2C)C=C(NC(=O)/C(C)=C\C(=O)C2CC2C(O)C(C)C(O)C(C)C(OC(C)=O)C1C)C4=O (stereo unspecified)
active: [1]; at 100.0 µM 92% | [4]; at 100.0 µM 90% | [5]; at 100.0 µM 92% | [6]; at 100.0 µM 87% | [9]; at 50.0 µM 81.4% | [10]; at 100.0 µM 91% | [11]; at 100.0 µM 73%
inactive: [1]; at 1.2 µM 0% | [1]; at 3.7 µM -2% | [1]; at 11.0 µM -4% | [1]; at 33.0 µM 17% | [2]; at 1.2 µM 0% | [2]; at 3.7 µM 0% | [2]; at 11.0 µM 1% | [2]; at 33.0 µM -1% | [2]; at 100.0 µM 11% | [3]; at 1.2 µM -2% | [3]; at 3.7 µM -10% | [3]; at 11.0 µM -14% | [3]; at 33.0 µM -7% | [3]; at 100.0 µM -6% | [4]; at 1.2 µM -2% | [4]; at 3.7 µM -3% | [4]; [17] -16% | [4]; at 11.0 µM -2% | [4]; at 33.0 µM 10% | [4]; [18] 37% | [4]; at 50.0 µM 9.3% | [5]; at 1.2 µM 0% | [5]; at 3.7 µM 0% | [5]; [17] 2% | [5]; at 11.0 µM -6% | [5]; at 33.0 µM 1% | [5]; [18] 27% | [5]; at 50.0 µM 30.6% | [6]; at 1.2 µM -4% | [6]; at 3.7 µM -4% | [6]; at 11.0 µM -3% | [6]; at 33.0 µM 16% | [7]; [17] -6% | [7]; [18] 56% | [7]; at 50.0 µM 33.5% | [8]; at 1.2 µM -11% | [8]; at 3.7 µM -11% | [8]; at 11.0 µM -8% | [8]; at 33.0 µM 3% | [8]; at 100.0 µM 53% | [9]; [17] 15% | [9]; [18] 57% | [10]; at 1.2 µM -6% | [10]; at 3.7 µM -6% | [10]; [17] -19% | [10]; at 11.0 µM -2% | [10]; at 33.0 µM -5% | [10]; [18] 7% | [10]; at 50.0 µM 23.4% | [11]; at 1.2 µM 3% | [11]; at 3.7 µM 1% | [11]; at 11.0 µM -1% | [11]; at 33.0 µM 28% | [12]; [17] -7% | [12]; [18] 48% | [12]; at 50.0 µM 17.9% | [13]; at 1.2 µM 0% | [13]; at 3.7 µM 0% | [13]; at 11.0 µM -4% | [13]; at 33.0 µM 10% | [13]; at 100.0 µM 48%

OC1CSCCCSCCSCCCSC1
inactive: [1]; at 1.2 µM -53% | [1]; at 3.7 µM -55% | [1]; at 11.0 µM -49% | [1]; at 33.0 µM -61% | [1]; at 100.0 µM -48% | [2]; at 1.2 µM -12% | [2]; at 3.7 µM -16% | [2]; at 11.0 µM -22% | [2]; at 33.0 µM -25% | [2]; at 100.0 µM -25% | [14]; at 1.2 µM -5% | [14]; at 3.7 µM -6% | [14]; at 11.0 µM -10% | [14]; at 33.0 µM -9% | [14]; at 100.0 µM -29% | [4]; at 1.2 µM -28% | [4]; at 3.7 µM -27% | [4]; [17] -11% | [4]; at 11.0 µM -3% | [4]; at 33.0 µM -2% | [4]; [18] -14% | [4]; at 50.0 µM 12.3% | [4]; at 100.0 µM -25% | [5]; at 1.2 µM -22% | [5]; at 3.7 µM -27% | [5]; [17] -48% | [5]; at 11.0 µM -21% | [5]; at 33.0 µM 4% | [5]; [18] 5% | [5]; at 50.0 µM 20.5% | [5]; at 100.0 µM -29% | [6]; at 1.2 µM -35% | [6]; at 3.7 µM -37% | [6]; at 11.0 µM -28% | [6]; at 33.0 µM -36% | [6]; at 100.0 µM -47% | [7]; [17] -1% | [7]; [18] 4% | [7]; at 50.0 µM 28.7% | [8]; at 1.2 µM -5% | [8]; at 3.7 µM -12% | [8]; at 11.0 µM 3% | [8]; at 33.0 µM 17% | [8]; at 100.0 µM 1% | [9]; [17] 12% | [9]; [18] 25% | [9]; at 50.0 µM 10.7% | [10]; at 1.2 µM -8% | [10]; at 3.7 µM 0% | [10]; [17] 16% | [10]; at 11.0 µM 16% | [10]; at 33.0 µM 64% | [10]; at 50.0 µM 69.2% | [10]; at 100.0 µM 68% | [15]; at 1.2 µM -30% | [15]; at 3.7 µM -17% | [15]; at 11.0 µM -16% | [15]; at 33.0 µM -31% | [15]; at 100.0 µM -22% | [11]; at 1.2 µM -4% | [11]; at 3.7 µM 16% | [11]; at 11.0 µM 2% | [11]; at 33.0 µM 16% | [11]; at 100.0 µM -17% | [16]; at 1.2 µM -9% | [16]; at 3.7 µM -5% | [16]; at 11.0 µM -10% | [16]; at 33.0 µM -14% | [16]; at 100.0 µM -24% | [12]; [17] -22% | [12]; [18] 22% | [12]; at 50.0 µM 26.9% | [13]; at 1.2 µM -30% | [13]; at 3.7 µM -41% | [13]; at 11.0 µM -49% | [13]; at 33.0 µM -49% | [13]; at 100.0 µM -75%
active: [10]; [18] 82%
